NS1 function inh: blocks influenza NS1 protein function | Potency, µM (highest dose often 46.1 µM) | hit rate 0.4% among 270,000 | AID 2326; further: actives are rising curves; nearly all actives have a fitted effect of over 50% in size
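Growth recovery, yeast-based: influenza A NS1 expressed in S. cerevisiae causes slow growth, and suppressors are detected by OD600. The parent strain without NS1 is used as positive control.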
RE007 growth inh: less growth of the S. pombe RE007 Vpr strain; Potency, µM (series often up to 92.2 µM), usual class: inhibitors; AID 651644; hit rate 0.21% among 360,000; S. pombe RE007 Vpr strain, BacTiter-Glo ATP luminescence, 24 h; active means well fitted falling curve with a large enough effect; inconclusive means small, poorly fitted or top-dose-only effect; inactive means no such curve, though single readings can be large or run the other way; further: nearly all actives have a fitted effect of over 50% in size
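Fission yeast strain RE007, carrying one chromosomally integrated HIV-1 vpr copy, was seeded at OD 0.01 in PMG+AL medium with 23 nL pinned compound. After 24 h at 30 °C and 99% humidity, viability was read by BacTiter-Glo luminescence.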
SARS PLP yeast: SARS-CoV PLP inhibition in yeast | S. cerevisiae expressing SARS-CoV PLpro, growth rescue | Potency, µM (titrated, usually from 32.9 µM), usual class: activators | hit rate 0.19% among 330,000; further: nearly all actives have a fitted effect of over 55% in size
Pf growth 96h: inhibits malaria parasite growth, 96 h | P. falciparum luciferase reporter growth, 96 h | Potency, µM (top dose mostly 28.7 µM), most hits filed as inhibitors | hit rate 6.9% among 320,000; active means well fitted inhibition curve with a large enough effect; inconclusive means small, poorly fitted or top-dose-only effect, or another doubt; inactive means no such curve, though single readings can be large or run the other way
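P. falciparum expressing integrated firefly luciferase, in erythrocytes at 2% hematocrit, 0.05% parasitemia, incubated with compounds 96 h at 37 C, 5% CO2. Growth inhibition read as loss of luminescence; two-generation exposure targets delayed-death apicoplast inhibitors.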
Pf growth 48h: inhibits P. falciparum growth in the first generation, 48 h; P. falciparum luciferase growth in erythrocytes, 48 h; Potency, µM (highest dose often 28.7 µM), usual class: inhibitors; hit rate 5.9% among 310,000; active means well fitted inhibition curve with a large enough effect; inconclusive means small, poorly fitted or top-dose-only effect, or another doubt; inactive means no such curve, though single readings can be large or run the other way
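Here the parasites carry a stable luciferase gene and grow inside erythrocytes in Albumax-based RPMI medium with compound for one erythrocytic cycle. Activity is scored as loss of luminescent signal.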
Numbers stand for hits; ! = not confirmed by another sample; [ ] = another dose, or the depositor's remark. An excerpt weighted towards active compounds, which were near 9.5% of everything screened. Unless noted, the call rests on the fitted dose curve.

For CCC(C)(C)C1CCc2[nH]nc(C(=O)NCCCNC(=O)OC(C)(C)C)c2C1 (stereo unspecified) the results were RE007 growth inh inactive, SARS PLP yeast inactive, Pf growth 96h inactive and Pf growth 48h 9.3µM.
Screening O=C(COC(=O)C1CCN(c2ccc(C(F)(F)F)cn2)CC1)NCc1ccccc1 returned RE007 growth inh inactive, SARS PLP yeast inactive, Pf growth 96h inactive and Pf growth 48h inactive.
c1ccc2c(c1)Nc1cc3ccccc3cc1S2 was read as NS1 function inh inactive, RE007 growth inh inactive, SARS PLP yeast inactive, Pf growth 96h 1.9µM and Pf growth 48h inactive.
Screening CCOC(=O)c1cnc(-n2nc(C)cc2C)nc1NCCc1ccccc1 returned NS1 function inh inactive, RE007 growth inh inactive, SARS PLP yeast inactive, Pf growth 96h inactive and Pf growth 48h 4.1µM.
C[C@@H]1CCC2[C@](C)(CO)[C@@H](O)CC[C@]2(C)[C@@]12C[C@](CO)(CC(=O)O)CO2 (stereo partly specified) was read as NS1 function inh inactive, RE007 growth inh inactive, SARS PLP yeast inactive, Pf growth 96h inactive and Pf growth 48h inactive.
`COc1ccc(CN2C(=O)c3ccccc3C2C(=O)NC2CCCCCC2)c(OC)c1` (stereo unspecified) gave RE007 growth inh inactive, SARS PLP yeast inactive, Pf growth 96h inconclusive and Pf growth 48h inconclusive.
Screening O=C(O)CCCCCN1C(=O)C2CCCCC2C1=O (stereo unspecified) returned NS1 function inh inactive, RE007 growth inh inactive, SARS PLP yeast inactive, Pf growth 96h 9.3µM and Pf growth 48h inactive.
For CCC(=O)N1CCc2cc(OC)c(OC)cc2C1COc1ccc(C(=O)OC)cc1 (stereo unspecified) the results were NS1 function inh inactive, RE007 growth inh inactive, SARS PLP yeast inactive, Pf growth 96h inconclusive and Pf growth 48h 10µM.
Screening S=C(NCc1ccncc1)Nc1ccc(Cl)cc1 returned NS1 function inh inactive, RE007 growth inh inconclusive, SARS PLP yeast inactive, Pf growth 96h inactive and Pf growth 48h inactive.
`COc1ccc(NC(=O)N(C)C[C@H]2Oc3ccc(NC(=O)Cn4cnnn4)cc3C(=O)N([C@H](C)CO)C[C@@H]2C)cc1` gave RE007 growth inh inactive and SARS PLP yeast inactive.
`Cc1noc(C)c1NC(=O)Nc1ccc2c(c1)C(=O)N([C@H](C)CO)C[C@H](C)[C@@H](CN(C)S(=O)(=O)c1ccccc1)O2` gave RE007 growth inh inactive and SARS PLP yeast inactive.
`CC1(C)Cc2c(C#N)c(N3CCN(C(=O)c4ccco4)CC3)nc(Cc3ccccc3)c2CO1` gave NS1 function inh inactive, RE007 growth inh inactive, SARS PLP yeast inactive, Pf growth 96h inactive[5.75 µM] and Pf growth 48h 1.65µM.
COC(=O)c1cccc(Nc2ncnc3ccc(C)cc23)c1 was read as NS1 function inh inactive, RE007 growth inh inactive, SARS PLP yeast inactive and Pf growth 96h inconclusive.
Screening Cn1ccc2c(-c3cccc(C=O)c3)cc3c(c21)C1CCC3O1 (stereo unspecified) returned RE007 growth inh inactive.
CCCCCCNC(=O)CC(c1ccccc1)c1cc(Br)ccc1O (stereo unspecified) was read as NS1 function inh inactive, RE007 growth inh inactive, SARS PLP yeast inactive, Pf growth 96h inconclusive and Pf growth 48h 12µM.
For COc1ccc(C)cc1NC(=O)CN1C(=O)COc2ccc(S(=O)(=O)N3CCC(C)CC3)cc21 the results were NS1 function inh inactive, RE007 growth inh inactive, SARS PLP yeast inactive, Pf growth 96h inconclusive and Pf growth 48h inconclusive.
For O=C(NCc1ccccc1)C1=C[C@@H](c2ccccc2)C[C@@H](OCc2ccc(CO)cc2)O1 the results were NS1 function inh inactive, RE007 growth inh inactive, SARS PLP yeast inactive, Pf growth 96h 9.28µM and Pf growth 48h inconclusive.
For C[C@H](CO)N1C[C@H](C)[C@@H](CN(C)S(=O)(=O)c2cn(C)cn2)Oc2cc(Br)ccc2S1(=O)=O the results were RE007 growth inh inactive.
For O=C(c1ccc2c(c1)CCC2)N1CCN(Cc2ccccc2)CC1 the results were RE007 growth inh inactive.
Screening CCOc1ccc(CCNC(=O)COC(=O)CSc2ccccc2C)cc1OCC returned NS1 function inh inactive, RE007 growth inh inactive, SARS PLP yeast inactive, Pf growth 96h inconclusive and Pf growth 48h inconclusive.
Screening O=C(COC(=O)C1CC1)Nc1ccc(S(=O)(=O)N2CCOCC2)cc1 returned RE007 growth inh inactive and SARS PLP yeast inactive.
CCOc1ccc2nc(C)cc(Nc3cccc([N+](=O)[O-])c3)c2c1 was read as NS1 function inh inactive, RE007 growth inh inactive, SARS PLP yeast inactive, Pf growth 96h 1.04µM and Pf growth 48h 1.65µM.
`Cc1c(C=C2C(=O)N(C)C(=S)N(C)C2=O)c2ccccc2n1CC(=O)NCC1CCCO1` (stereo unspecified) gave NS1 function inh inactive, RE007 growth inh inactive, SARS PLP yeast inactive, Pf growth 96h 12µM and Pf growth 48h inconclusive.
For Cn1c(N)c(C(=O)CSc2nc(C3CC3)n(-c3ccccc3)n2)c(=O)n(C)c1=O the results were RE007 growth inh inactive, SARS PLP yeast inactive, Pf growth 96h inconclusive and Pf growth 48h inconclusive.
For Cc1cc2oc(C(=O)Nc3ccc(S(=O)(=O)N4CCCC(C)C4)cc3)cc(=O)c2cc1Cl (stereo unspecified) the results were NS1 function inh inactive, RE007 growth inh inactive, SARS PLP yeast inactive, Pf growth 96h inconclusive and Pf growth 48h 13µM.
COc1ccc(NC(=O)c2cccnc2SC)cc1OC was read as RE007 growth inh inactive, SARS PLP yeast inactive, Pf growth 96h inactive and Pf growth 48h inactive.
`Cc1ccc2[nH]c3c(N4CCN(Cc5ccc6c(c5)OCO6)CC4)ncnc3c2c1` gave NS1 function inh inactive, SARS PLP yeast inactive and Pf growth 48h inconclusive.
`CC(=O)c1c(C)[nH]c(C(=O)Nc2ccc(S(=O)(=O)N(C)C)cc2)c1C` gave NS1 function inh inactive, RE007 growth inh inactive, SARS PLP yeast inactive, Pf growth 96h 13.1µM and Pf growth 48h inconclusive.
For CCC(C)NC(=O)CSc1nc2ccsc2c(=O)n1NC(=O)c1ccccc1 (stereo unspecified) the results were NS1 function inh inactive, RE007 growth inh inactive, SARS PLP yeast inactive and Pf growth 96h 8.3µM.
For CC(C)(C)NC[C@H](O)COc1cccc2c1C[C@@H](O)[C@@H](O)C2 the results were Pf growth 96h inconclusive and Pf growth 48h inactive.
For CCOc1ccc(NC(=O)c2ccc(NS(=O)(=O)c3cccs3)cc2)cc1 the results were NS1 function inh inactive, RE007 growth inh inactive, SARS PLP yeast inactive, Pf growth 96h 0.828µM and Pf growth 48h inactive.
`COc1ccccc1CNC(=O)COC(=O)COc1ccccc1Cc1ccccc1` gave RE007 growth inh inactive, SARS PLP yeast inactive, Pf growth 96h inactive and Pf growth 48h inactive.
`COc1cccc(C(=O)Nc2cc3c(cc2C(C)=O)OCCO3)c1` gave NS1 function inh inactive, RE007 growth inh inactive, SARS PLP yeast inactive, Pf growth 96h 10µM and Pf growth 48h inactive.
For CC(=O)c1ccc(N/N=C(/C(N)=O)C2=NC(C)(C)Cc3ccccc32)cc1 the results were NS1 function inh inactive, RE007 growth inh inactive, SARS PLP yeast inactive, Pf growth 96h inactive and Pf growth 48h inconclusive.
